# Experimental data taken from PubChem BioAssay (Tox21).
# Inconclusive results are not listed. Values without a mark were called inactive. Calls of active or inactive are those of the source. Calls come from the whole dose curve; as a rule, active = well fitted activation curve with a large enough effect in the signal ratio in the repeat runs (not every such curve was filed as active); inconclusive = weak or mixed curves, or effect the other way; inactive = flat fitted curve, though single readings scatter; the % refers to the signal ratio.
# Test: qHTS assay to identify small molecule agonists of the endoplasmic reticulum stress response signaling pathway (AID 1159516)
# Details: ESRE-bla HeLa, ER stress beta-lactamase reporter, 5 h; series mostly up to 61 µM; activation: at the top concentration
# Description: National Center for Advancing Translational Sciences [NCATS]
# NIH Chemical Genomics Center [NCGC]
# U.S. Environmental Protection Agency [EPA]
# National Institutes of Environmental Health Sciences [NIEHS]
# National Toxicology Program [NTP]
# U.S. Food and Drug Administration [FDA]
# Endoplasmic Reticulum (ER) plays an important role in cellular signaling, protein folding/maturation, stress response, lipid biosynthesis, calcium storage and release etc. Under stress conditions, proteins in ER misfold or unfold, and leading to the expression of ER stress responsive genes. ER stress has been associated with a variety of pathophysiological conditions such as cancer, inflammation, neurodegenerative diseases, diabetes, ischemic heart disease etc. To identify the compounds that induce ER stress response, an ER stress reporter cell line, CellSensor ESRE-bla HeLa (Life Technologies, Carlsbad, CA) containing a beta-lactamase reporter gene under control of the Endoplasmic reticulum Stress Response Element (ESRE) was used to screen Tox21 10K compound library.
# Tox21 Assay Protocol Summary:
# ESRE-bla HeLa cells were dispensed at 1,500 cells/6 uL of assay medium per well into black wall/clear-bottom 1536-well plates using a Multidrop Combi (ThermoFisher Scientific, Waltham, MA) dispenser. After the assay plates were incubated at 37 C and 5% CO2 for an overnight, 23 nL of compounds dissolved in DMSO, positive controls or DMSO only was transferred to the assay plate by a Pintool station (Kalypsys, San Diego, CA). The assay plates were incubated at 37 C and 5% CO2 for 5 hr. One uL of LiveBLAzer B/G FRET substrate (Life Technologies) was added using a Flying Reagent Dispenser (Aurora Discovery, San Diego, CA) and the plates were incubated at room temperature for 2 hr. Fluorescence intensity (405 nm excitation, 460 nm and 530 nm emissions) was measured using an Envision plate reader (PerkinElmer, Shelton, CT).
# % is set by controls: 0 for no effect and ±100 for the full control effect.
Structure (SMILES),activation,outcome
CCOc1cc(C=O)ccc1O,0.734%,
COP(=S)(OC)Oc1cc(Cl)c(Cl)cc1Cl,,inactive
Nc1ccncc1,,inactive
Nc1c(Cl)cc([N+](=O)[O-])cc1Cl,-3.65%,
C1=Cc2cccc3cccc1c23,-0.128%,
CCCCCCCCCCCOC(=O)c1ccccc1C(=O)OCCCCCCCCCCC,1.55%,
CCCCC(CC)COC(=O)Cl (stereo not given),0.532%,
COP(=O)(OC)OC,0.365%,
Oc1ccc(-c2ccccc2)cc1,,inactive
CCC(C)(C)c1ccc(O)cc1,,inactive
CN(C)c1ccc(C(=O)c2ccc(N(C)C)cc2)cc1,10.1%,
COC(=O)c1sccc1S(=O)(=O)NC(=O)Nc1nc(C)nc(OC)n1,,inactive
CC(C)(C)c1ccccc1O,1.04%,
COc1ccc(C(CN(C)C)C2(O)CCCCC2)cc1 (stereo not given),,inactive
CC(C)(OOC(C)(C)c1ccccc1)c1ccccc1,-2.23%,
N#Cc1cc(Br)c(O)c(Br)c1,,inactive
O=[N+]([O-])c1cccc2ccccc12,,inactive
CCOC(=S)S,-1.01% [at 78.8 µM],
Cc1c(COC(=O)[C@@H]2[C@H](/C=C(\Cl)C(F)(F)F)C2(C)C)cccc1-c1ccccc1,,inactive
Cc1cc(Cl)ccc1OCCCC(=O)O,,inactive

Structure (SMILES),activation,outcome
O=[N+]([O-])c1ccc(O)c([N+](=O)[O-])c1,,inactive
O=C(O)CC[N+](=O)[O-],,inactive
N#CC(Br)Br,2.11%,
NC(=S)Nc1ccccc1,1.06%,
CCCCCCOC(=O)c1ccccc1C(=O)OCCCCCC,,inactive
ClC1C(Cl)C(Cl)C(Cl)C(Cl)C1Cl (stereo not given),,inactive
CCC(C)(c1ccc(O)cc1)c1ccc(O)cc1,,inactive
C=CCc1ccc2c(c1)OCO2,,inactive
CNC(=O)Oc1cccc2c1OC(C)(C)O2,,inactive
C[C@]12CCC(=O)C(O)=C1CC[C@@H]1[C@@H]2CC[C@]2(C)C(=O)CC[C@@H]12,-0.328%,
CCC(=O)O[C@H]1CC[C@H]2[C@@H]3CCC4=CC(=O)CC[C@]4(C)[C@H]3CC[C@]12C,0.553%,
O=P(Oc1ccccc1)(Oc1ccccc1)Oc1ccccc1,-0.179%,
O=[N+]([O-])c1c(Cl)c(Cl)c(Cl)c(Cl)c1Cl,,inactive
CN(C)C(=O)Nc1ccc(Cl)cc1,-2.43%,
CC(C)=CC1C(C(=O)OCc2coc(Cc3ccccc3)c2)C1(C)C (stereo not given),,inactive
CC(C)Oc1cc(-n2nc(C(C)(C)C)oc2=O)c(Cl)cc1Cl,,inactive
Oc1cc(Cl)ccc1Cl,,inactive
NNC(=S)NN,,inactive
CCN(CC)C(=O)SCc1ccc(Cl)cc1,,inactive
Nc1ccc(-c2ccccc2)cc1,,inactive
